For this assay, the system named is PPARa:RXRa (NR concentration 270 nM, RXRa partner concentration 90 nM). As to the kind of experiment: PBM binding z-score (relative to random genomic background probes); higher = stronger binding; sequences stand for … in GC…GCGATTGACAGCGTAGAATGAAGG
The essentials:
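Binding z-scores take random background probes as their reference. They come from custom Agilent 4×180K protein-binding microarrays incubated 1 h with ligand-free nuclear receptor dimers, with antibodies against each partner (one per run) detecting binding. Scanned fluorescence was regression-normalized.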
TGAATGAGGTTACAAGATCAGGGAACGTTGCAAA gave a PBM binding z-score of 3.09.
CCTCGGAGGACAGAAGGACAGAGCTGTCCGCTTT displayed a PBM binding z-score of -0.733.
With ATCCAAAGGTCGTGAGGTGAGTATACAGAAAGGC, the PBM binding z-score amounted to 5.37.
CCTTACGGGTGACGAGGTTATAGCACGACGAGCG: the PBM binding z-score is 2.24.
With CCGACTGGGGCAAGGTTACGATAACGCACAGCCA the figure was 2.06.
For the sequence TATACAGGGTGAAAGGCCAGAGTACGAATGTCGA, the PBM binding z-score came to 3.14.
With CAAACTAGATCAAAGGTCAAAGTCGAGCCAACCA the figure was 6.79; with TCTTGTAGATCAACCAGGTTAAGAAAGCCTGAGT, 0.901; with TTAATGAGGTTAAAGATCAGGGAACGTGGCGTCG, 5.01.
For ACTCGGCGGACAAAGGTCAGAGCTACGCCAGTGA the value was 4.34.
With TCTATGAGTTGATTAGGGCAACCGAAACAGCGGA the figure was 1.07.
For the sequence ATCTCTAGGTAACGAAGTTCAGTGAATGCCGAAC, the PBM binding z-score is 0.915.
With CTCGAAAGGTCGGTTGAGTTGAGTATACGGATAA the figure was 2.27; with ACTATTAGTTGATTTAGGGCAACCGATACGACGC, 0.816.
With AGAATGAGGTTATTGAGATCAGGGAATTGCGGTC the figure was 2.79; with ATCTCTAGGTAAGACTCAGTTCAGTGAAGAACGC, 0.0408.
For CCTATTAGTTGACCATACGGGCAACCGAAGCTCG the value was -0.224.
In the case of TTACCAAGGTGAAAGGTCCTTGATGCACGCCTTG, the PBM binding z-score stood at 3.88.
For CCTAGTTGGTCCAGGTCACACACGCTATAGGTAC the value was 2.58; for CCTCGGAGGACAGGAGGTCAGAGCTGTCCGCTTT, 1.96.
In turn, GTACCAAGGTGAATAGATCGTTGATGAGTAGGCG gave a PBM binding z-score of 0.852.
For CCTACTGGGCCACGAAAGGTCGTTGATTCAGTGA the value was 2.67; for CAAACTGGGTCACCGGAAGGTCAAAGTCCGCATG, 5.73; for TCTCGGAGGACACGCAGGTCAGAGCTTTCCAGAG, 1.22.
For CCGAGTAGGTTATCGGGCATTCAGGCAACGGTGA the value was 1.32.
With TCTTGTAGGTCAACAGGAGGTTAAGAAAGATCGA the figure was 5.74; with TGAATTAGGTTAAAGATCAGGGAACGTGGCGTCG, 4.09; with ATTCAAAGTTCATCTAGGTAACGTAAGATATGCT, 4.52.
Take TAGCCTAGGTGATGCGGGCCAGTATAGTGTCGGC: the PBM binding z-score was -0.486.
As for TAGCCTAGGTCCTGGGCCAGTATACCACGCGAAC, the PBM binding z-score is -0.439.
With CCTATTAGTTGACCATAAGGGCAAGCGAAGCTCG the figure was 0.369.
Regarding GGAACGCGGGCAAGTTGATAGCAGAGTTTGATGG, the PBM binding z-score was -0.903.
In turn, TCATATAGGTAATACAGGTGAATGTCGGCATCTA came in with a PBM binding z-score of 1.84.
For ATCGAAAGGTCGACGAGGTGAGTTTACACCGTTT the value was 4.71.
Consider ATATGTAGGTTATCGGGTCATTCAGTTTGCGCAT, for which the PBM binding z-score worked out at 4.62.
As to ACAGACAGGTGAGTGAAGGTAACGCAGCTGGACG, the PBM binding z-score came out at 0.197.
Sequence CGTCCAAGGTCAGCAGATCAGTGAAAGCGACGTG yielded a PBM binding z-score of 3.95.
For AGAATGAGGTTACCAAAGATCCGGGAAACGCTTG the value was 3.23.
Take AGAACGAGGGCAATGAGTTGCTAGCACGGGTGGC: the PBM binding z-score was found to be 1.23.
For CAAACTAGGTCAAAGGTAAAAGTCGAGCCAACCA the value was 6.67.

The values above are taken from the supplement of paper PMC6555819.
